Records with an inconclusive call do not appear. Active and inactive are the calls of the source. Calls follow the shape of the dose curve; as a rule, active = well fitted inhibition curve with a large enough effect; inconclusive = small, poorly fitted or top-dose-only effect; inactive = flat fitted curve, though single readings scatter.
target: Voltage-gated inwardly rectifying potassium channel KCNH2 (Homo sapiens) (UniProt Q12809); assay: qHTS Assay for Small Molecule Inhibitors of the Human hERG Channel Activity (AID 588834); conditions: U2OS BacMam hERG, FluxOR thallium flux fluorescence; series mostly up to 46.1 µM; activity change, negative = inhibition: at the top concentration;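 also: lower thallium flux fluorescence means stronger hERG block; nearly all actives have a fitted effect of over 50% in size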; as to activity change, negative = inhibition: top concentration of the series differs between compounds
Procedure, shortened: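 Thallium serves as surrogate for K+ influx through BacMam-delivered hERG in U2OS cells. Compounds are added for about 10 minutes after dye loading; stimulation buffer then starts flux, monitored kinetically on FDSS.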
% is scaled to controls: 0 for no effect and ±100 for the full control effect; potency is read from the fitted curve at half-maximal effect.

Chain of Voltage-gated inwardly rectifying potassium channel KCNH2 (Homo sapiens) (Q12809 whole entry, looked up): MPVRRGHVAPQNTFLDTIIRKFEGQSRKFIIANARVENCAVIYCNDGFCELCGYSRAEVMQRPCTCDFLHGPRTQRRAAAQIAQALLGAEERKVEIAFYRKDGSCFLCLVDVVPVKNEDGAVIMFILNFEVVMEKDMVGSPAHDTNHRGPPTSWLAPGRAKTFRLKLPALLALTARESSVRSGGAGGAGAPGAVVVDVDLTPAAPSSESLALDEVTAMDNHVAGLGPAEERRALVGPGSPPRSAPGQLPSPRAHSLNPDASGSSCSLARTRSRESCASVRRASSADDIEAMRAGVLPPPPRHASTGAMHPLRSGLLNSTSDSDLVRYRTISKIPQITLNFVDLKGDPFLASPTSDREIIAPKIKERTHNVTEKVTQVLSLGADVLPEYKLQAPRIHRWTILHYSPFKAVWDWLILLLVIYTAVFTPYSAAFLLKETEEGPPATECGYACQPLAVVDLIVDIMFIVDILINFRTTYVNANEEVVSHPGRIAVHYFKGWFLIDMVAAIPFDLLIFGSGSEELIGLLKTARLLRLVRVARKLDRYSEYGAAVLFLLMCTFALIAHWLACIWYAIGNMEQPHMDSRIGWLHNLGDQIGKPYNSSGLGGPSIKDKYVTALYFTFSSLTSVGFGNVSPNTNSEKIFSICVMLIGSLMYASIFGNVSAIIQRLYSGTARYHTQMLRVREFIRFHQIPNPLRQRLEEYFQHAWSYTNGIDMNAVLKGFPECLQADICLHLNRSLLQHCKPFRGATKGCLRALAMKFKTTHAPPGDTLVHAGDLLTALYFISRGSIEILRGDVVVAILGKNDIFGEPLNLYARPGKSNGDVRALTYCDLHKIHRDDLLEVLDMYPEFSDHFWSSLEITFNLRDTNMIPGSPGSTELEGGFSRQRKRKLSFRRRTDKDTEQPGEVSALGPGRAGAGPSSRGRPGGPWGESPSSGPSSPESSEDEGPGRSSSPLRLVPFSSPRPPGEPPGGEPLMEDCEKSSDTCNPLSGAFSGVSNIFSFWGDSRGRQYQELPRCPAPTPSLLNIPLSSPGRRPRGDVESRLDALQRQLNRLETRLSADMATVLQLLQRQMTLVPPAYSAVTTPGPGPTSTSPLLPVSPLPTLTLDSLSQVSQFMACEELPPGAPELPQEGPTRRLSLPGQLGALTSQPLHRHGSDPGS

Row | SMILES | activity change, negative = inhibition | Potency
1 | CC[C@H]1NC(=O)[C@@H](NC(=O)c2ncccc2O)[C@@H](C)OC(=O)[C@H](c2ccccc2)NC(=O)[C@@H]2CC(=O)CCN2C(=O)[C@H](Cc2ccccc2)N(C)C(=O)[C@@H]2CCCN2C1=O | 30.7% (inactive) | –
2 | CCOc1ccc(NC(=S)Nc2ccc(OCC)cc2)cc1 | 2.09% (inactive) | –
3 | COc1cc(NCCCC(C)N)c2ncccc2c1 (stereo not drawn) | 3.54% (inactive) | –
4 | CC1CCCC(C)N1NC(=O)c1ccc(Cl)c(S(N)(=O)=O)c1 (stereo not drawn) | -3.38% [at 20.6 µM] (inactive) | –
5 | O=S(=O)(O)CCCS(=O)(=O)O | 3.99% (inactive) | –
6 | NC(=O)[C@@H]1CCCN1C(=O)[C@H](Cc1cnc[nH]1)NC(=O)[C@@H]1CCC(=O)N1 | 2.17% (inactive) | –
7 | O=C(O)c1cc(N=Nc2ccc(O)c(C(=O)O)c2)ccc1O | 17.1% (inactive) | –
8 | O=C(O)CCC/C=C\C[C@@H]1[C@@H](/C=C/[C@@H](O)COc2cccc(C(F)(F)F)c2)[C@H](O)C[C@@H]1O | -8.02% (inactive) | –
9 | CC(C)[C@@H](C)/C=C/[C@@H](C)[C@H]1CC[C@H]2/C(=C/C=C3\C[C@@H](O)CC[C@@H]3C)CCC[C@]12C | 16.1% (inactive) | –
10 | CCCCCCCCCC(=O)NO | 16.7% (inactive) | –
11 | CCCC1C(=O)N2C(N(C)C)=Nc3ccc(C)cc3N2C1=O (stereo not drawn) | -2.03% [at 20.6 µM] (inactive) | –
12 | CC1(C)[C@@H]2CC[C@@]1(C)[C@H](OC(=O)CSC#N)C2 | -1.84% (inactive) | –
13 | Cc1ccc(S(=O)(=O)NC(=O)N[C@@H](C)Cc2ccccc2)cc1 | 13.4% (inactive) | –
14 | CC(C)C[C@H](NC(=O)[C@@H](Cc1c[nH]c2ccccc12)NC(=O)[C@H](Cc1ccc(O)cc1)NC(=O)[C@H](CO)NC(=O)[C@H](Cc1c[nH]c2ccccc12)NC(=O)[C@H](Cc1cnc[nH]1)NC(=O)[C@@H]1CCC(=O)N1)C(=O)N[C@@H](CCCN=C(N)N)C(=O)N1CCC[C@@H]1C(=O)NCC(N)=O | -6.85% (inactive) | –
15 | CN1C(C(=O)Nc2ccccn2)C(=O)c2sc(Cl)cc2S1(=O)=O (stereo not drawn) | -0.936% (inactive) | –
16 | O=P(O)(O)OP(=O)(O)OP(=O)(O)O | 0.4% (inactive) | –
17 | CCCc1ccc(C(=O)O)cc1 | 0.788% (inactive) | –
18 | CC(CC=O)CCCC(C)(C)O (stereo not drawn) | 17.4% (inactive) | –
19 | CC(C)=CCC/C(C)=C/CC/C(C)=C/CC/C(C)=C/CC1=C(C)C(=O)c2ccccc2C1=O | -1.6% (inactive) | –

Row | SMILES | activity change, negative = inhibition | Potency
20 | CC(C)Cc1ccc([C@@H](C)C(=O)NS(C)(=O)=O)cc1 | 0.13% (inactive) | –
21 | CO[C@H]1C[C@H](O[C@H]2[C@H](C)[C@@H](O[C@@H]3O[C@H](C)C[C@H](N(C)C)[C@H]3O)[C@@H](C)C[C@]3(CO3)C(=O)[C@H](C)[C@@H](O)[C@@H](C)[C@@H](C)OC(=O)[C@@H]2C)O[C@@H](C)[C@@H]1O | 1.18% [at 20.6 µM] (inactive) | –
22 | CO/N=C(\C(=O)N[C@@H]1C(=O)N2C(C(=O)O)=C(CSc3nc(C)c(CC(=O)O)s3)CS[C@H]12)c1csc(N)n1 | 0.523% (inactive) | –
23 | O=[N+]([O-])O[C@@H]1CO[C@H]2[C@@H]1OC[C@@H]2O | 4.03% (inactive) | –
24 | CC/C=C\C/C=C\C/C=C\C/C=C\C/C=C\CCCC(=O)O | 15.8% (inactive) | –
25 | Nc1nc(/C(=C/CC(=O)O)C(=O)N[C@@H]2C(=O)N3C(C(=O)O)=CCS[C@H]23)cs1 | -3.49% (inactive) | –
26 | CC/C(=C(/CC)c1ccc(OP(=O)(O)O)cc1)c1ccc(OP(=O)(O)O)cc1 | 9.17% (inactive) | –
27 | C=CCOc1ccc(CC(=O)O)cc1Cl | -3.6% (inactive) | –
28 | CN[C@@H]1[C@H](O[C@H]2[C@H](O[C@H]3[C@H](O)[C@@H](O)[C@H](N=C(N)N)[C@@H](O)[C@@H]3N=C(N)N)O[C@@H](C)[C@]2(O)CO)O[C@@H](CO)[C@H](O)[C@H]1O | 17.2% (inactive) | –
29 | C=CC1=C(C(=O)O)N2C(=O)[C@@H](NC(=O)/C(=N/OCC(=O)O)c3csc(N)n3)[C@H]2SC1 (stereo in doubt) | 1.33% [at 20.6 µM] (inactive) | –
30 | OCCN1CCN(CC/C=C2/c3ccccc3Sc3ccc(Cl)cc32)CC1 | – | 1.58 µM (active)
31 | CCCCCCCCCCCC(=O)OC[C@@H](O)C1OC[C@H](O)[C@H]1O (stereo partly drawn) | 13.1% (inactive) | –
32 | OC[C@@H](O)C(O)[C@H](O)CO | -11.7% (inactive) | –
33 | CN(C)C=Nc1c(I)cc(I)c(CCC(=O)O)c1I | 8.39% (inactive) | –
34 | CC(=O)Nc1c(I)c(C(=O)O)c(I)c(N(C)C(C)=O)c1I | 3.32% (inactive) | –
35 | OC/C=C/c1ccccc1 | 1.98% (inactive) | –
36 | CN1CCc2c(c3ccccc3n2Cc2ccccc2)C1 | – | 5.01 µM (active)
37 | Cc1c(Cl)cccc1Nc1ncccc1C(=O)O | 3.15% (inactive) | –
38 | CC(C)CN(C[C@@H](OP(=O)(O)O)[C@H](Cc1ccccc1)NC(=O)O[C@H]1CCOC1)S(=O)(=O)c1ccc(N)cc1 | 22.9% (inactive) | –

— PubChem BioAssay (NCATS)
